FECH inh: blocks human mitochondrial ferrochelatase activity | P22830 | purified FECH, Ni-mesoporphyrin absorbance 550 nm | calls only at 10 µM (by protocol) | hit rate 3.3% among 20,000;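 active = enzyme reaction rate more than 3 SD below the solvent-only control wells on the same plate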;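 also: lower slope than DMSO wells means FECH inhibition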
Target sequence (P22830 whole entry, looked up): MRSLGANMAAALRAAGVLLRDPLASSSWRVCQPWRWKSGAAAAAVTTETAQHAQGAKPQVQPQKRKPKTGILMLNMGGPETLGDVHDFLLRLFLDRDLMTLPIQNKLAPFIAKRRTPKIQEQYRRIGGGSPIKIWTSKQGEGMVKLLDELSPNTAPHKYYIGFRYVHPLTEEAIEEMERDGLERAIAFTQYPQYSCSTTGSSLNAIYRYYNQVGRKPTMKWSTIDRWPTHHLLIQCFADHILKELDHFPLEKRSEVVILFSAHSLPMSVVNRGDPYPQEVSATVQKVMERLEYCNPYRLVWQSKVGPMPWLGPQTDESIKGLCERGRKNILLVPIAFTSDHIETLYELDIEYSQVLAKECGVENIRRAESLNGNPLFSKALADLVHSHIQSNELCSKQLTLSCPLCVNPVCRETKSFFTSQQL
Large screens that a line does not name were inactive. Only a selection was taken, and hits are over-represented in it overall.

Cc1cc(Nc2ccccc2)nc(N2CCN(S(=O)(=O)c3ccc(Br)cc3)CC2)n1	none
Cc1cccc(-n2c(CN3CCN(S(C)(=O)=O)CC3)nc3cccnc32)c1	none
Cc1ccn2c(C(=O)NCC(C)Oc3cccnc3)c(C)nc2c1 (stereo not given)	none
O=C(CN1CCN(Cc2ccc(F)cc2Cl)S1(=O)=O)Nc1ccc2c(c1)OCO2	none
COc1ccc(C)cc1NC(=O)CN1C(=O)CC(c2ccc(Br)s2)=Nc2ccccc21	none
CCc1ccc2c(c1)-c1ccccc1S(=O)(=O)N2CC(=O)N1CCN(C)CC1	FECH inh active
CCc1noc(CN(CC)C(=O)CN2CCCN(C)CC2)n1	none
COc1cccc(Cn2c(CNS(=O)(=O)c3c(C)cc(C)cc3C)nc3cccnc32)c1	none
CCN1CCN(C(=O)CN2c3ccc(C(C)C)cc3-c3ccccc3S2(=O)=O)CC1	FECH inh active
CCc1c(C)nc2ncnn2c1Sc1ccc(NC(=O)Nc2cc(Cl)ccc2OC)cc1	none
O=c1c2c(nc3nc(CNc4cccc(Cl)c4)[nH]n13)CCC2	FECH inh active
CCSCCNc1nc(-c2ccncc2)nc2c1CCNC2	none
CC(C)c1ccc2c(c1)-c1ccccc1S(=O)(=O)N2CC(=O)NCCSC1CCCCC1	none
COc1ccc(CC(=O)N(Cc2nc3nc(C)cc(C)n3n2)c2ccc(Cl)cc2)cc1	none
Cc1nc2nc(-c3ccccc3)nn2c(Sc2ccc(NS(=O)(=O)c3ccccc3)cc2)c1C	none
Cc1nccc(N2CCC(N3CCCC(C(=O)NC4CC4)C3)CC2)n1 (stereo not given)	none
O=C1CC(=O)Nc2cc(S(=O)(=O)N3CCOCC3)ccc2N1	none
c1ccc(-n2cc(-c3nc4c(cnn4Cc4cccs4)[nH]3)cn2)cc1	none
O=C1CC(=O)Nc2cc(S(=O)(=O)N3CCN(c4ccc(F)cc4)CC3)ccc2N1	FECH inh active
CCc1c(C)nc2ncnn2c1Sc1ccc(NC(=O)c2cccs2)cc1	none
O=S(=O)(c1ccc(Br)cc1)N1CCC(n2c(C(F)(F)F)nc3cccnc32)CC1	none
CCOCC(=O)NCCn1c(CCc2ccccc2)nc2cccnc21	none
Cc1cc(C)n(CCNC(=O)C(C)(C)NC(=O)c2cccs2)c(=O)n1	none
COc1ccnc(CN2CCCC(C(=O)c3cc(C)c(OC)c(C)c3)C2)c1OC (stereo not given)	none
Cc1cccc(CN2CCCN(CC(=O)Nc3cc(C)ccc3C)S2(=O)=O)c1	none
Cc1ccc(CNC(=O)CN2CCN(Cc3ccc(F)cc3Cl)S2(=O)=O)cc1	none
CN(CCC(C)(C)O)Cc1cccc(Cl)c1F	FECH inh active
CCN(C1CCS(=O)(=O)C1)S(=O)(=O)c1cc(N2C(=O)CCS2(=O)=O)ccc1C (stereo not given)	FECH inh active
Cn1c(=O)c(C(=O)NCc2ccc3c(c2)OCO3)nc2ccccc21	none
CCc1ncc2c(n1)CN(C(=O)c1ccc(N3CCCC3=O)cc1)C2	none
Cc1cc(C)n2nc(CN(C(=O)c3ccccc3C)c3ccccc3)nc2n1	none
Cc1ccc(OCCN(C)C(=O)c2ccc(Cn3nnnc3C)cc2)c(C)c1	none
CCc1ccc2c(c1)-c1ccccc1S(=O)(=O)N2CC(=O)Nc1ccccc1OC	none
C=C(C)COc1cccc(C(=O)N2CC(N3CCCCC3C)C2)c1 (stereo not given)	none
Cc1ccc(NC(=O)CN2CCCN(Cc3ccc(Cl)cc3)S2(=O)=O)c(C)c1	none
CCc1c(C)nc2ncnn2c1Sc1ccc(NC(=O)c2ccc(Br)cc2)cc1	FECH inh active
COc1ccc(Nc2cc(C)nc(Nc3ccc(NC(=O)c4ccccc4F)cc3)n2)cc1	none
COc1ccc(N2C(=O)CCS2(=O)=O)cc1S(=O)(=O)Nc1c(C(C)C)cccc1C(C)C	none
Cc1nc2nc(N(Cc3cccc(F)c3)S(=O)(=O)c3ccc(Cl)cc3)nn2c(C)c1Cl	none
COCCN(Cc1cnn(C)c1)C(=O)c1cccc(C(F)(F)F)c1	none
CCc1c(C)nc2ncnn2c1Sc1ccc(NC(=O)NCc2ccc(C)cc2)cc1	FECH inh active
COC(=O)c1ccc(OC)c(CN2CCN(Cc3ccc(F)cc3Cl)S2(=O)=O)c1	none
CCN(Cc1ccncc1)Cc1cccc(C(=O)Nc2nccs2)c1	none
CCc1ccc2c(c1)-c1ccccc1S(=O)(=O)N2CC(=O)NCc1ccccn1	FECH inh active
Fc1ccc(C2(c3noc(-c4n[nH]c5c4CCC5)n3)CCOC2)cc1 (stereo not given)	none
Cc1cccc(CN2CCCN(CC(=O)Nc3cc(Cl)ccc3C)S2(=O)=O)c1	FECH inh active
Cc1ccc(CNC(=O)c2nc3ccccc3n(C)c2=O)cc1	FECH inh active
Cc1cn(Cc2nc(-c3ccccc3C)oc2C)cn1	none
Cc1cccc(NC(=O)Nc2c(C)nc3nc[nH]n3c2=O)c1	none
Cc1ccc(-c2cc(N3CCN(S(=O)(=O)c4ccc(F)cc4)CC3)ncn2)cc1	none
CCC(NC(=O)Cn1cccnc1=O)c1ccc(F)cc1 (stereo not given)	none
CCCN(CCC)c1ncc(NS(=O)(=O)c2cc(C)cc(C)c2)cc1C(=O)O	FECH inh active
O=c1cc(CNc2cccc(Cl)c2)nc2nc(NCc3ccc(F)cc3)[nH]n12	none
Cc1ccc(CN2CCCN(Cc3c(C)cc(C)cc3C)S2(=O)=O)cc1	none
Cc1cccc(N(Cc2nc3nc(C)cc(C)n3n2)C(=O)CCc2ccccc2)c1	none
CCN(CC)CCNC(=O)c1ccc(Nc2cc(-c3ccccc3)ncn2)cc1	none
Cc1ccc(N2C(=O)CCS2(=O)=O)cc1S(=O)(=O)Nc1ccccc1	FECH inh active
Cc1cccc(Nc2nc(N(C)CCO)nc3c2cnn3-c2ccccc2)c1	none
CN1CC(=O)N(CC(=O)Nc2ccccc2)c2ccccc2C1=O	none
Cc1cc(NC(=O)c2ccc(F)c(F)c2)n(-c2ncnc3c2cnn3-c2cccc(C)c2C)n1	none
CC(C)c1ccc2c(c1)-c1ccccc1S(=O)(=O)N2CC(=O)NCCCN1CCOCC1	none
Cc1cc(C)cc(C(=O)Nc2cc(C)nn2-c2ncnc3c2cnn3-c2ccc(Cl)cc2)c1	none
Cc1cc(NC(=O)CCCc2ccccc2)n(-c2ncnc3c2cnn3-c2ccc(Cl)cc2)n1	none
CC(C)(C)c1nc(CN2CCC(c3ccccc3C(=O)O)C2)no1 (stereo not given)	none
Cc1ccc2c(c1)c(CNC(C)Cn1nc(C)cc1C)nn2C (stereo not given)	none
Cc1cnc(NCc2ccc(C(=O)N(C)C)o2)nc1N(C)C	none
CCn1c(C2CCCNC2)nn(CCSC(C)C)c1=O (stereo not given)	none
COc1ccc(NC(=O)CN2CCN(Cc3ccccc3Cl)S2(=O)=O)cc1Cl	none
CCN1CCN(C(=O)CN2C(=O)C3CCCCN3c3ccc(C(=O)N(C)C)cc32)CC1 (stereo not given)	none
CCn1ccnc1-c1c(-c2ccccc2)ncn1CCN1CCCCC1CO (stereo not given)	none
CCCNC(=O)c1ccccc1NC(=O)CN1c2ccc(C(C)C)cc2-c2ccccc2S1(=O)=O	none
Cc1ccc(N(Cc2nc3nc(C)cc(C)n3n2)C(=O)c2cccc(C)c2)cc1	FECH inh active
Cc1ccc(C(C(=O)NCCN2CCCOC2=O)N(C)C)cc1 (stereo not given)	FECH inh active
Cc1c(-c2ccccc2F)[nH]c2ccc(CNC(=O)C(C)n3ccnc3)cc12 (stereo not given)	none
CC(C)c1ccc(NC(=O)CN2C(=O)CN(C)C(=O)c3ccccc32)cc1	none
CCN(Cc1ccccc1Cl)C(=O)CCNC(=O)c1ccccc1F	none
O=C(c1cc2n(n1)CCNC2)N1CCC(c2ccccc2Cl)C1 (stereo not given)	none
Nc1ccc(S(=O)(=O)N2CCN(c3ccc(F)cc3)CC2)cc1S(N)(=O)=O	FECH inh active
Cc1ccc(C(=O)Nc2cc(C)nn2-c2ncnc3c2cnn3-c2cccc(Cl)c2)cc1	none

Compound activity: PubChem BioAssay, Corson Lab, School of Medicine, Indiana University
